Experiment [1] can be described thus: inhibitors of TNFa-induced NFkB p65 translocation, primary screen, imaging, HUVEC, MLSMR starter and 10KST1 sets (AID 438).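 For inhibition: signal is the nuclear over cytoplasmic p65 intensity ratio per well.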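 Note: compound added about 3h40 before a 20 min TNFalpha stimulation.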 The following applies: HUVEC TNFa-induced p65 nuclear translocation; cell count: measured here: nuclei count (cytotoxicity indicator), at 2.08 µM; inhibition: at 2 µM, stronger effect = higher value, 0% TNFa-plus-vehicle, 100% no-TNFa wells.
Experiment [2] can be described thus: reduction of polyQ htt aggregates in cells – imaging, exon1htt(103Q)mCFP cells, high-content imaging, primary screen (AID 483;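 active = visual image review flags a hit and inhibition of aggregation exceeds 20%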;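 note: compound exposure lasted 3 days before fixation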;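 for nuclei count: percent of the per-plate median nuclei count of sample wells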). The following applies: exon1htt(103Q)mCFP cell line, aggregate imaging, at 2 µM; inhibition of aggregation: stronger effect = higher value; nuclei count: measured here: cell count, toxicity.
Experiment [3] can be described thus: endothelial E-selectin expression blockers – imaging, HUVEC, immunofluorescence, MLSMR starter and 10KST1 sets, primary screen (AID 487;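 active = visually confirmed hit in the image check and inhibition above 20%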;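 for inhibition: signal is fraction of cell area covered by stained E-selectin grains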;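 for nuclei count: 100% = median nuclei count of all wells on the same plate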). The following applies: HUVEC TNFalpha-induced E-selectin immunofluorescence imaging, at 2 µM; inhibition: stronger effect = higher value; nuclei count: measured here: cell number, toxicity.
Experiment [4] deals with Voltage-gated potassium channel subunit beta-2 (Rattus norvegicus) (UniProt P62483). The experiment in a line: inhibitors of rat Kvbeta2 reductase activity – biochemical, NADPH fluorescence, primary screen (AID 622;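 active = fluorescence slope higher than the sample average by over 3 SD, cut at about -0.22 in these data, passing the limit was not always enough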;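 note: slope of raw intensity against log time taken from 70 to 1610 s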). The following applies: recombinant KvBeta, 4-cyanobenzaldehyde reduction, at 10 µM, stronger effect = higher value.
Experiment [5] has the same target. The experiment in a line: enhancers of rat Kvbeta2 NADPH turnover – biochemical, NADPH fluorescence, primary screen (AID 623;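 active = NADPH fluorescence slope more negative than the mean of all samples by about 3 SD, 99.7% confidence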;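 note: fluorescence intensity change per second fitted from 20 to 320 s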). The following applies: Recombinant KvBeta, NADPH fluorescence decrease slope, 10 min; at 10 µM; stronger effect = lower value.
Experiment [6] addresses Alpha-2C adrenergic receptor (Homo sapiens) (UniProt P18825). Put plainly: compounds altering alpha2C-coupled GIRK flux – cell-based, HEK293 alpha2C/GIRK1/2, thallium flux, primary screen (AID 624;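 active = fluorescence slope after compound addition differing from the mean of all screened samples at 99.7% confidence, in either direction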;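 note: slope of fluorescence ratio to pre-addition baseline per second over 15 to 24 s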). The following applies: thallium flux BTC fluorescence, at 10 µM, actives lie on both sides.
Experiment [7] can be described thus: blockers of RIG-like receptor reporter activation – cell-based, Sendai virus stimulus, luciferase, 10K MLSCN set, TLR/RLR signaling modifier project, primary screen (AID 602276;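 active = inhibition at or above 50% at 10 µM; inactive = inhibition below 50%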;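 note: firefly luciferase from ISG56 promoter only with Renilla not read in this screen; 0% = Sendai virus plus DMSO and 100% = medium plus DMSO without virus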). The following applies: HEK293 RL24 IRF3 luciferase reporter, at 10 µM, stronger effect = higher value.
Experiment [8] in a line: TLR3 IRF3 reporter activation blockers – cell-based, poly I:C stimulus, luciferase, 10K MLSCN set, primary screen (AID 602277;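 active = inhibition of the reporter signal at or above 50%; inactive = inhibition below 50%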). The following applies: HEK293-TLR3 RL24 IRF3 luciferase reporter, at 10 µM, stronger effect = higher value.

The structures appear in SMILES notation. Active and inactive are the calls of the source.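 Rule for the calls, unless noted: active = inhibition above 20% together with a positive visual image hit; inconclusive = visual image hit but inhibition not above 20%; inactive = no visual image hit.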

Alpha-2C adrenergic receptor (Homo sapiens), sequence (P18825 whole entry, looked up): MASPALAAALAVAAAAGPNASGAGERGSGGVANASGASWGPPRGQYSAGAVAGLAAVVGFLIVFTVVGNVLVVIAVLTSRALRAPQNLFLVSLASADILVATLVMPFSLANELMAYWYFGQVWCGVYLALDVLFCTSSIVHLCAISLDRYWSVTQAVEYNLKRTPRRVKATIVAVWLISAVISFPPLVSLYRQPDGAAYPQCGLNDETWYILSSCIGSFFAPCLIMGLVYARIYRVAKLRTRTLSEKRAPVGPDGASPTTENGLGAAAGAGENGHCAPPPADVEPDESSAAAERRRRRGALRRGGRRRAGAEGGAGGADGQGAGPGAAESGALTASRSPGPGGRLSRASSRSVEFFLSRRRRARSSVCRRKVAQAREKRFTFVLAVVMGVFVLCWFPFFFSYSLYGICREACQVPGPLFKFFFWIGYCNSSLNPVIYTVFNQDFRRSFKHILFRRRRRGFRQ
Voltage-gated potassium channel subunit beta-2 (Rattus norvegicus), sequence (P62483 whole entry, looked up): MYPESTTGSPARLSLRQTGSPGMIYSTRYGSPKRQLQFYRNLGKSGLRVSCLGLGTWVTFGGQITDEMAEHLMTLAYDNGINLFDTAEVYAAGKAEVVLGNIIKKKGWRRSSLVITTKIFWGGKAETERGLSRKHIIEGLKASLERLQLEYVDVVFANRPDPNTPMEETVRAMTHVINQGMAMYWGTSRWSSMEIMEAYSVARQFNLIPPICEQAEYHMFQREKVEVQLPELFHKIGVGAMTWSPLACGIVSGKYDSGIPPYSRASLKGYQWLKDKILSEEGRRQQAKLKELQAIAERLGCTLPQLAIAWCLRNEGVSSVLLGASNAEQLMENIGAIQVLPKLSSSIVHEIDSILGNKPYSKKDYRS

As to `O=c1[nH]c2cc3c(cc2cc1C(c1nnnn1Cc1ccccc1)N1CCCc2ccccc21)OCO3` (centres undefined), the cell count in experiment [1] is 552. Also, the inhibition was -7.7% (inactive) in experiment [1], 20.7% (inactive) in experiment [3], 10.6% (inactive) in experiment [7] and 15.5% (inactive) in experiment [8]. The inhibition of aggregation in experiment [2] was 16.5% (inactive). Moreover, the values for the nuclei count in experiment [2] and in experiment [3] were 100% and 108%, respectively. In addition, the fluorescence slope in experiment [4] is -0.621 (inactive). Moreover, in experiment [5], the NADPH fluorescence slope is 1.7e-05 (inactive). Further, the slope in experiment [6] was 0.0031 (inactive).
On to `CCn1nnnc1SCC(=O)N1CCOCC1`, for which, in experiment [1], the cell count was determined as 707. The inhibition was 11.3% (inactive) in experiment [1], -0.6% (inactive) in experiment [3], 14.6% (inactive) in experiment [7] and 8.47% (inactive) in experiment [8]. Further, the inhibition of aggregation in experiment [2] was -2% (inactive). In addition, the nuclei count in experiment [2] and in experiment [3] was 122% throughout. Moreover, in experiment [4], the fluorescence slope is -0.637 (inactive). Besides, in experiment [5], the NADPH fluorescence slope was 3.1e-06 (inactive). Moreover, the slope in experiment [6] was 0.0034 (inactive).
In the case of `Cn1c(N2CCC(C(N)=O)CC2)nc2c1c(=O)n(Cc1ccc(Br)cc1)c(=O)n2C`, the cell count in experiment [1] was found to be 537. In addition, the inhibition was -2.7% (inactive) in experiment [1], 24.2% (inactive) in experiment [3], 6.03% (inactive) in experiment [7] and 1.39% (inactive) in experiment [8]. The inhibition of aggregation in experiment [2] was 4.3% (inactive). The nuclei count in experiment [2] turned out to be 97.3%; in experiment [3], 95.1%. Further, the fluorescence slope in experiment [4] is -0.571 (inactive). For the same molecule, the NADPH fluorescence slope in experiment [5] was -2.3e-05 (inactive). For the same molecule, the slope in experiment [6] is 0.00671 (inactive).
`CCCCCCNC(=O)c1c(N)n(/N=C/c2ccco2)c2nc3ccccc3nc12`: in experiment [1], the cell count is 602. Moreover, the inhibition in experiment [1] is 11.2% (inactive); in experiment [3], 26.4% (inactive); in experiment [7], 11.1% (inactive); in experiment [8] it was 8.29% (inactive). Further, the inhibition of aggregation in experiment [2] is -16.8% (inactive). The nuclei count came to 79.6% in experiment [2] and 104% in experiment [3]. In addition, the fluorescence slope in experiment [4] is -0.251 (inactive). Further, the NADPH fluorescence slope in experiment [5] is -6e-06 (inactive). Also, the slope in experiment [6] was 0.00525 (inactive).
With `Cc1ccc2cc(C(c3nnnn3CC3CCCO3)N3CCc4ccccc4C3)c(=O)[nH]c2c1` (centres undefined), in experiment [1], the cell count came out at 691. Further, the inhibition in experiment [1] is -6.9% (inactive); in experiment [3] it was -102% (inactive); in experiment [7], 14% (inactive); in experiment [8], 29.9% (inactive). Further, in experiment [2], the inhibition of aggregation was 0.5% (inactive). Further, the nuclei count in experiment [2] worked out at 78.6%; in experiment [3] it was 120%. For the same molecule, the fluorescence slope in experiment [4] was -0.523 (inactive). In addition, the NADPH fluorescence slope in experiment [5] is -3.7e-05 (inactive). The slope in experiment [6] was 0.00473 (inactive).
Turning to `C1=Nc2c(NCc3ccccc3)ncnc2Oc2ccccc21`, the cell count in experiment [1] was 305. Besides, the inhibition in experiment [1] was -0.2% (inactive); in experiment [3], -17.3% (inactive); in experiment [7], -11.5% (inactive); in experiment [8], 1.46% (inactive). The inhibition of aggregation in experiment [2] was 3.8% (inactive). The nuclei count in experiment [2] came out at 98.1%; in experiment [3] it was 112%. In addition, the fluorescence slope in experiment [4] is -0.502 (inactive). For the same molecule, in experiment [5], the NADPH fluorescence slope is -2.6e-05 (inactive). Moreover, in experiment [6], the slope was 0.00376 (inactive).
For the molecule `COc1ccccc1NC(=O)NC1(C(=O)N2CCC(O)CC2)CCCCC1`, the cell count in experiment [1] is 242. Besides, the inhibition in experiment [1] is 3.9% (inactive); in experiment [3], 1.6% (inactive); in experiment [7] it was -0.183% (inactive); in experiment [8], 2.89% (inactive). Moreover, the inhibition of aggregation in experiment [2] was 16.6% (inactive). The values for the nuclei count in experiment [2] and in experiment [3] were 79.3% and 94%, respectively. The fluorescence slope in experiment [4] was -0.605 (inactive). Further, in experiment [5], the NADPH fluorescence slope was 1.9e-06 (inactive). Besides, the slope in experiment [6] is 0.00897 (inactive).
With `O=C(NC1CCCCC1)C(c1ccc(Cl)cc1)N(C(=O)c1cnccn1)c1ccc2c(c1)OCO2` (centres undefined), the cell count in experiment [1] is 694. For the same molecule, the inhibition in experiment [1] is 3.4% (inactive); in experiment [3], -87% (inactive); in experiment [7], 11.2% (inactive); in experiment [8], 7.2% (inactive). In experiment [2], the inhibition of aggregation was 21.6% (inactive). The nuclei count in experiment [2] came out at 93.8%; in experiment [3], 110%. Moreover, the fluorescence slope in experiment [4] was -0.392 (inactive). Further, in experiment [5], the NADPH fluorescence slope is -3.7e-05 (inactive). Moreover, the slope in experiment [6] is 0.00597 (inactive).
With `Cc1cc(C(=O)CSCCCn2c(=O)[nH]c3ccccc32)c(C)n1C`, the cell count in experiment [1] was determined as 494. The inhibition in experiment [1] was -3.3% (inactive); in experiment [3], -68.3% (inactive); in experiment [7], -10.6% (inactive); in experiment [8], -5.21% (inactive). Further, the inhibition of aggregation in experiment [2] was 28.4% (inactive). Besides, the nuclei count in experiment [2] is 84.7%; in experiment [3], 113%. The fluorescence slope in experiment [4] was -0.604 (inactive). Further, in experiment [5], the NADPH fluorescence slope is -9.1e-06 (inactive). The slope in experiment [6] was 0.00689 (inactive).
For `CCOC(=O)c1sc(NC(=O)c2c(C)nn(Cc3ccccc3)c2C)cc1C`, in experiment [1], the cell count was determined as 395. The inhibition in experiment [1] is -7.8% (inactive); in experiment [3] it was -20.6% (inactive); in experiment [7] it was -9.51% (inactive); in experiment [8], -3.87% (inactive). Besides, the inhibition of aggregation in experiment [2] is 42.3% (active). In addition, the nuclei count in experiment [2] was determined as 60%; in experiment [3] it was 106%. In addition, in experiment [4], the fluorescence slope is -0.448 (inactive). In experiment [5], the NADPH fluorescence slope is -0.000126 (inactive). In experiment [6], the slope is 0.00542 (inactive).
Regarding `CC1Cc2ccccc2N1Cc1cc(=O)n2ccsc2n1` (centres undefined), the cell count in experiment [1] is 453. The inhibition in experiment [1] was -5.7% (inactive); in experiment [3], -157% (inactive); in experiment [7], 1.61% (inactive); in experiment [8], 20.7% (inactive). Also, the inhibition of aggregation in experiment [2] was -2.2% (inactive). Further, the nuclei count in experiment [2] was found to be 96.8%; in experiment [3], 121%. Besides, the fluorescence slope in experiment [4] was -0.581 (inactive). Moreover, the NADPH fluorescence slope in experiment [5] is -2e-05 (inactive). In addition, in experiment [6], the slope is 0.00674 (inactive).
As for `Cc1noc(/C=C/N(C)C)c1S(=O)(=O)N1CCCC(C(=O)NC2CCCCC2)C1` (centres undefined), the cell count in experiment [1] worked out at 625. Also, the inhibition is 11.7% (inactive) in experiment [1], 34.5% (inactive) in experiment [3], 16.1% (inactive) in experiment [7] and 14.8% (inactive) in experiment [8]. For the same molecule, the inhibition of aggregation in experiment [2] is 7.9% (inactive). Moreover, the nuclei count was found to be 93.6% in experiment [2] and 62.5% in experiment [3]. Moreover, in experiment [4], the fluorescence slope is -0.566 (inactive). In addition, the NADPH fluorescence slope in experiment [5] was 1.6e-05 (inactive). The slope in experiment [6] is 0.0069 (inactive).
As for `CCn1c(-c2cc(Br)ccc2O)n[nH]c1=S`, in experiment [1], the cell count worked out at 623. For the same molecule, the inhibition in experiment [1] is -3.8% (inactive); in experiment [3] it was -27.4% (inactive); in experiment [7], 8.59% (inactive); in experiment [8] it was 9.74% (inactive). Moreover, the inhibition of aggregation in experiment [2] is -0.9% (inactive). Besides, the nuclei count in experiment [2] worked out at 112%; in experiment [3], 83.3%. For the same molecule, the fluorescence slope in experiment [4] was -0.59 (inactive). The NADPH fluorescence slope in experiment [5] was -3.5e-05 (inactive). Besides, the slope in experiment [6] is 0.00762 (inactive).
For `CC(C)(C)NC(=O)COC(=O)c1ccc(O)cc1`, the cell count in experiment [1] was found to be 714. Besides, the inhibition in experiment [1] was -6.7% (inactive); in experiment [3] it was 10% (inactive); in experiment [7] it was -6.22% (inactive); in experiment [8], -8.12% (inactive). In experiment [2], the inhibition of aggregation is -18.1% (inactive). The nuclei count in experiment [2] turned out to be 98.1%; in experiment [3] it was 101%. For the same molecule, in experiment [4], the fluorescence slope is -0.625 (inactive). For the same molecule, the NADPH fluorescence slope in experiment [5] is 7.6e-06 (inactive). Further, the slope in experiment [6] is 0.00738 (inactive).
